Compound activity (PubChem BioAssay)
Rv3671c inh: inhibitors of M. tuberculosis serine protease Rv3671c | inhibition, % at 5.96 µM | P9WHR9 | hit rate 0.048% among 320,000; in the data active means inhibition above about 38%;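 further: extracellular domain of Rv3671c used as enzyme; 0% = enzyme with DMSO and 100% = no enzyme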
UGM FP inh: blocks M. tuberculosis UGM enzyme | P9WIQ1 | purified UGM, fluorescence polarization probe displacement | inhibition, % at 10 µM | hit rate 0.06% among 320,000; in the data active means inhibition above about 10%, passing the limit was not always enough
Target sequence (P9WIQ1 whole entry, looked up): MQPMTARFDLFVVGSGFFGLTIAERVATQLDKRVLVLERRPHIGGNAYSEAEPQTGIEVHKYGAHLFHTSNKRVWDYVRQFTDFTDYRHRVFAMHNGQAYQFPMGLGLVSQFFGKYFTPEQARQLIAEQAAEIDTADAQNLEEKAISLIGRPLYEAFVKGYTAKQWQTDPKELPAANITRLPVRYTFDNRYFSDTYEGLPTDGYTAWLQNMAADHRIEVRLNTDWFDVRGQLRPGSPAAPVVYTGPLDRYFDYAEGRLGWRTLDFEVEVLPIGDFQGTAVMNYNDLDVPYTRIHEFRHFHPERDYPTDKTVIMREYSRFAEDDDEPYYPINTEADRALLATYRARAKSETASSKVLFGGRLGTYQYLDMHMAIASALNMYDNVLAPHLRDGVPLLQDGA
Mtb betalactam: beta-lactam sensitization of Mtb H37Rv | M. tuberculosis H37Rv growth with meropenem, percent inhibition | inhibition, % at 25 µM | hit rate 0.27% among 330,000 | AID 434955; call rule not given here;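 further: growth measured after seven days incubation then overnight dye step; 0% = bacteria only wells and 100% = bacteria with antibiotic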
VHR inh abs: DUSP3 (human) phosphatase inhibition; hit rate 0.52% among 290,000; recombinant VHR phosphatase, pNPP absorbance; inhibition, % at 13.3 µM; AID 1654; P51452; in the data active means inhibition above about 50%
Mtb hypoxia rep: inhibitors of hypoxia-regulated fluorescent reporter in Mycobacterium tuberculosis | M. tuberculosis hypoxia-regulated fluorescent reporter, fluorescence | fluorescence inhibition, % (test concentration not listed) | hit rate 0.1% among 300,000 | AID 1159583; in the data active means fluorescence inhibition mostly above about 23%, no sharp cut-off; inactive means mostly below about 17%
* hit, by the source's call; x = no result shown. The list is not random: actives were taken first. Their share in the collection is about 0.59%.

SMILES | Rv3671c inh | UGM FP inh | Mtb betalactam | VHR inh abs | Mtb hypoxia rep
COc1cc(OC)cc(C(=O)N(CCCN2C(=O)c3cccc4cccc(c34)C2=O)c2cccc(OC)c2)c1 | -43.6 | -0.4 | -0.7 | 22.7 | -2.5
CCc1ccccc1NC(=O)c1cccc(NC(=O)C=Cc2ccco2)c1 | x | x | x | x | 9.0
COc1ccccc1Oc1ccnc2cc(Cl)ccc12 | 7.0 | 0.4 | 5.9 | 57.6* | -4.9
O=C(Nc1cccc(F)c1)c1c(O)c2ccccc2[nH]c1=O | 0.2 | 0.1 | 1.2 | 50.2* | 8.5
COc1ccc(-c2oc3ccc(N4CCOCC4)cc3c2/C=C/c2ccc(OC)c(OC)c2)cc1 | -2.2 | 1.0 | 26.1 | 17.3 | x
COc1cc(NC(=S)N2CCN(S(=O)(=O)c3ccccc3)CC2)cc(OC)c1 | x | 1.9 | 1.5 | 11.2 | 3.5
O=C1CCCN1CCCN=c1c([N+](=O)[O-])nn(-c2ccc(Cl)cc2)n1O | x | x | x | 13.4 | 45.6*
Cn1c(=O)n(Cc2ccccc2)c(=O)c2c1nc1n2CCCN1Cc1ccccc1 | 2.8 | -0.4 | 4.2 | 14.6 | x
Cc1[nH]nc(SCC(=O)NC2CCCCC2)c1[N+](=O)[O-] | 2.4 | 1.1 | 0.4 | 54.4* | 3.0
Cc1cnc(C(=O)OCc2ccc(COC(=O)c3cnc(C)cn3)cc2)cn1 | 2.6 | 0.7 | 11.5 | 16.9 | 16.9
CCOC(=O)c1c(NC(=O)CN2C(=O)N(C)C3(CCCCC3)C2=O)sc(C(=O)N(C)C)c1C | x | x | x | x | 24.7*
Cc1cc(O)c(CN(C)C)c2c1C(=O)/C(=C/c1ccco1)O2 | 3.0 | 0.4 | 2.6 | -24.8 | -25.5
Cc1cnc(C(=O)OCc2ccc(Br)cc2F)cn1 | 4.0 | 0.2 | -5.4 | 57.6* | -9.8
COc1cccc(C(C(=O)NC2CCCC2)N(Cc2cccnc2)C(=O)Cc2cccs2)c1 (stereo unspecified) | 4.8 | -0.6 | -1.8 | 50.4* | 7.5
CNC(=O)c1cc2cc(OC)ccc2oc1=O | 0.5 | -1.1 | 1.6 | 11.6 | 5.5
CCCC1C2CN(C(C)C)CC=C2C(C#N)=C(N)C1(C#N)C#N (stereo unspecified) | 8.2 | 13.3* | -3.1 | 10.0 | 8.2
COC(=O)CCCC(=O)N1CCC(n2nccc2NC(=O)CCOc2ccccc2)CC1 | -5.2 | 2.2 | -8.3 | 89.4 | 8.8
Cc1cccc2c1ncc1c(=O)n(-c3ccccc3)[nH]c12 | -9.6 | 0.3 | -2.2 | 56.9* | 2.3
Cc1cccn2c(=O)c3cc(C(=O)NCCN4CCOCC4)c(=N)n(CCCN4CCOCC4)c3nc12 | -2.7 | -1.2 | -5.1 | 55.2* | -12.2
O=C1CCC(=O)N1Cc1c(Cl)cccc1Cl | -8.1 | -0.5 | 0.6 | 2.1 | 12.2
COc1ccc(C(C(=O)NCCC(C)C)N(CCO)C(=O)c2snc(C(N)=O)c2N)cc1 (stereo unspecified) | -12.5 | 1.1 | 4.8 | 53.3* | -3.2
Cc1ccc(S(=O)(=O)N(CC(=O)NCC2CCCO2)c2cccc([N+](=O)[O-])c2)cc1 (stereo unspecified) | -2.9 | -0.5 | 2.5 | 4.8 | 16.9
CC[C@@]1(O)C(=O)OCc2c1cc1n(c2=O)Cc2cc3c(N)cccc3nc2-1 | -0.5 | 1.5 | -4.6 | 3.5 | -4.5
CCCCCCSc1nsc(NC(=O)CC(C)C)n1 | -5.4 | 2.8 | 99.1 | -17.2 | 16.2
COc1ccccc1C(=O)N1CCN(S(=O)(=O)c2ccccc2)CC1 | 9.6 | 1.4 | -11.9 | 57.1* | 12.7
SMILES | Rv3671c inh | UGM FP inh | Mtb betalactam | VHR inh abs | Mtb hypoxia rep
CCN1/C(=C/c2ccc3cc(C)ccc3[n+]2CC)Sc2cc(C)c(C)cc21 | x | x | x | 22.2 | 39.9*
O=C(Nc1ccc([N+](=O)[O-])cc1Cl)c1cc(Cl)ccc1O | -2.9 | -2.5 | 100.0 | x | x
COc1ccc(N2CCN(S(=O)(=O)c3cccc4nsnc34)CC2)cc1 | -2.0 | 3.6 | -9.2 | 15.2 | -0.9
O=C(NC1CCOC1)c1cc(COc2cccc(C(F)(F)F)c2)on1 (stereo unspecified) | -12.5 | -0.2 | 1.7 | 51.2* | 1.8
COc1cccc(N2CCN(CC(=O)Nc3ccccc3C(=O)NCc3ccccc3)CC2)c1 | -7.0 | x | 36.8 | x | 10.8
CCC(CC)NC(=O)/C=C/c1ccccc1Cl | -9.1 | 3.1 | -4.7 | 5.4 | 9.6
CC1CCCN(CCCNC(=O)c2ccc(CS(=O)(=O)c3c(Cl)cccc3Cl)o2)C1 (stereo unspecified) | 0.0 | -2.3 | -10.3 | 56.3* | 11.0
Cc1ccc(-c2noc(CCC(=O)NC3CC3)n2)cc1 | -4.8 | 2.8 | 1.4 | 18.7 | 5.7
Cc1cc(C(=O)N/N=C/c2ccc(-c3cccc(Cl)c3Cl)o2)n[nH]1 | -5.5 | -0.8 | 1.2 | 50.8* | x
